“And” between values parts separate entries of the source, which are not always exact repeats. Identical values can stand only once. This is part of a sample that, as a whole, favours compounds with a hit. Of some 79,000 tested, about 15% had one in any assay. Some structures have more than one record in an assay (separate samples or runs), and their calls can disagree. The source made the active and inactive calls. No stated cut-off is given here; in the data, active means growth inhibition above about 70%; inactive means the rest.
How the values were obtained:
[1] = NCI Yeast Anticancer Drug Screen. Data for the rad50 strain (AID 155);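 further: 0% = growth of vehicle-only cultures of the same strain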; conditions: S. cerevisiae rad50 strain growth inhibition, stronger effect = higher value
Method in brief: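 Vehicle-treated cultures provide the reference for the growth inhibition reported for compound-exposed, repair-deficient yeast.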

[2] = NCI Yeast Anticancer Drug Screen. Data for the mec2-1 strain (AID 157); conditions: S. cerevisiae mec2-1 strain, stronger effect = higher value
Method in brief: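 Mutant yeast (mec2-1) grown with compound; growth inhibition relative to vehicle control reported.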

[3] = NCI Yeast Anticancer Drug Screen. Data for the sgs1 mgt1 strain (AID 161);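 further: 0% = growth of cultures given vehicle only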; conditions: S. cerevisiae sgs1 mgt1 strain, stronger effect = higher value
Method in brief: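 This yeast growth screen uses a strain with defined DNA-repair lesions; compound-treated growth is compared with vehicle-treated growth.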

[4] = NCI Yeast Anticancer Drug Screen. Data for the cln2 rad14 strain (AID 165);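 further: 0% = growth equal to vehicle treated cultures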; conditions: S. cerevisiae cln2 rad14 strain, stronger effect = higher value
Method in brief: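 Readout is yeast growth inhibition versus vehicle-treated controls, using a strain with cln2 and rad14 alterations exposed to compound.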

[5] = NCI Yeast Anticancer Drug Screen. Data for the bub3 strain (AID 167); conditions: S. cerevisiae bub3 mutant strain, stronger effect = higher value
Method in brief: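 Mutant yeast screening strain plus compound; vehicle-treated cultures serve as the 0% inhibition reference.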

[6] = NCI Yeast Anticancer Drug Screen. Data for the mlh1 rad18 strain (AID 175); conditions: S. cerevisiae mlh1 rad18 strain growth inhibition, stronger effect = higher value
Method in brief: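 Genetically defined yeast (DNA repair-deficient) exposed to compounds; growth inhibition determined relative to vehicle.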

[7] = at 5.0 µM (retest, dose inferred, filed as 0.5)
[8] = at 50.0 µM (retest, dose inferred, filed as 5.0)

Measured: growth inhibition

CC(Cc1ccccc1)[N+](=O)[O-] (stereo not drawn)
inactive: [1]; [7] 8% | [2]; [7] 0% | [2]; [8] 6% | [2]; at 50.0 µM -12.9% | [3]; [7] 2% | [3]; [8] 7% | [3]; at 50.0 µM -8.2% | [4]; [7] 3% | [4]; [8] -3% | [4]; at 50.0 µM -19.6% | [5]; [7] 7% | [5]; [8] 27% | [5]; at 50.0 µM -6.9% | [6]; [7] -1% | [6]; [8] 10% | [6]; at 50.0 µM 12.1%
active: [1]; [8] 70% | [1]; at 50.0 µM 79%

CN(C)c1ccc(/C=C/c2cc[n+]3ccsc3n2)cc1
active: [1]; at 50.0 µM 90.8% | [2]; [8] 94% | [2]; at 50.0 µM 88% | [3]; [8] 93% | [3]; at 50.0 µM 92.2% | [4]; at 50.0 µM 72% | [5]; [8] 90% | [5]; at 50.0 µM 96.2% | [6]; [8] 85% | [6]; at 50.0 µM 97.2%
inactive: [1]; [7] -3% | [1]; [8] 69% | [2]; [7] 24% | [3]; [7] -10% | [4]; [7] -5% | [4]; [8] 63% | [5]; [7] 8% | [6]; [7] 2%

COP(=S)(OC)N(C)C(=O)Oc1cccc2ccccc12
inactive: [1]; [7] 0% | [1]; [8] 27% | [1]; at 50.0 µM 48.5% | [2]; [7] -21% | [2]; [8] 15% | [2]; at 50.0 µM 39.2% | [3]; [7] -20% | [3]; [8] 57% | [3]; at 50.0 µM 60% | [4]; [7] 0% | [4]; [8] 10% | [4]; at 50.0 µM 55.5% | [5]; [7] 9% | [5]; [8] 40% | [5]; at 50.0 µM 61.4% | [6]; [7] -14%
active: [6]; [8] 77% | [6]; at 50.0 µM 80.8%

CCOC(=O)C(Cc1ccc(O)cc1)NCc1ccc(N(CCCl)CCCl)cc1 (stereo not drawn)
inactive: [1]; at 50.0 µM 37.8% | [2]; [7] 36% | [2]; at 50.0 µM 69.1% | [3]; [7] 64% | [4]; [7] 52% | [4]; at 50.0 µM 56.7% | [5]; [7] 65% | [5]; at 50.0 µM 69.5%
active: [1]; [7] 83% | [1]; [8] 83% | [2]; [8] 94% | [3]; [8] 99% | [3]; at 50.0 µM 72.2% | [4]; [8] 84% | [5]; [8] 94% | [6]; [7] 80% | [6]; [8] 76% | [6]; at 50.0 µM 76.7%

CC(C)(C)[CH2][Hg][Cl]
active: [1]; [7] 100% | [1]; [8] 100% | [1]; at 50.0 µM 99.7% | [2]; [7] 100% | [2]; [8] 100% | [2]; at 50.0 µM 99.5% | [3]; [7] 100% | [3]; [8] 99% | [3]; at 50.0 µM 99.5% | [4]; [7] 100% | [4]; [8] 99% | [4]; at 50.0 µM 98.7% | [5]; [7] 100% | [5]; [8] 100% | [5]; at 50.0 µM 99.5% | [6]; [7] 99% | [6]; [8] 99% | [6]; at 50.0 µM 99.5%

NCC(O)c1cccc(O)c1 (stereo not drawn)
active: [1]; [8] 77% | [1]; at 50.0 µM 70.3% | [5]; [8] 77% | [5]; at 50.0 µM 75.2% | [6]; [8] 92%
inactive: [1]; [7] -18% | [2]; [7] -12% | [2]; [8] 50% | [2]; at 50.0 µM 40.2% | [3]; [7] -8% | [3]; [8] 51% | [3]; at 50.0 µM 66.3% | [4]; [7] 24% | [4]; [8] 65% | [4]; at 50.0 µM 60% | [5]; [7] 12% | [6]; [7] 11% | [6]; at 50.0 µM 65.3%

O=[N+]([O-])c1ccc(SC2CCCCCCC2Cl)c([N+](=O)[O-])c1 (stereo not drawn)
active: [3]; [8] 76% | [5]; [8] 85% | [6]; at 50.0 µM 72.8%
inactive: [1]; [7] 6% | [1]; [8] 22% | [1]; at 50.0 µM 22.1% | [2]; [7] 8% | [2]; [8] 41% | [2]; at 50.0 µM 4.3% | [3]; [7] 10% | [3]; at 50.0 µM 30.1% | [4]; [7] -1% | [4]; [8] 29% | [4]; at 50.0 µM 14.8% | [5]; [7] 15% | [5]; at 50.0 µM 20.5% | [6]; [7] 7% | [6]; [8] 53%

O=C(CBr)OCc1ccccc1
active: [1]; [7] 96% and 98% | [1]; [8] 99% | [1]; at 50.0 µM 99.5% | [2]; [7] 98% and 99% | [2]; [8] 99% and 100% | [2]; at 50.0 µM 99.8% | [3]; [7] 97% and 100% | [3]; [8] 99% and 100% | [3]; at 50.0 µM 99.7% | [4]; [7] 84% and 93% | [4]; [8] 99% | [4]; at 50.0 µM 99.4% | [5]; [7] 97% and 99% | [5]; [8] 99% | [5]; at 50.0 µM 99.4% | [6]; [7] 99% | [6]; [8] 99% | [6]; at 50.0 µM 99.4%

CC(C)NCC(O)c1ccccc1Cl (stereo not drawn)
inactive: [1]; [7] 3% | [1]; [8] 2% | [1]; at 50.0 µM 5.4% | [2]; [7] 2% | [2]; [8] -2% | [2]; at 50.0 µM -11.3% | [3]; [7] 0% | [3]; [8] 3% | [3]; at 50.0 µM -3.35% | [4]; [7] 0% | [4]; [8] -2% | [4]; at 50.0 µM 32.9% | [5]; [7] -2% | [5]; [8] -4% | [5]; at 50.0 µM -6.2% | [6]; [7] 8% | [6]; [8] 3% | [6]; at 50.0 µM 14.1%

CCOCCOC(=O)Cc1ccccc1
inactive: [1]; [7] 5% | [1]; [8] 42% | [1]; at 50.0 µM 64.3% | [2]; [7] 2% | [2]; [8] 6% | [3]; [7] -1% | [3]; [8] 6% | [3]; at 50.0 µM 46.9% | [4]; [7] 4% | [4]; [8] 16% | [4]; at 50.0 µM 55.6% | [5]; [7] 7% | [5]; [8] 12% | [6]; [7] 6% | [6]; [8] 19%
active: [2]; at 50.0 µM 98.3% | [5]; at 50.0 µM 94% | [6]; at 50.0 µM 95.5%

CN(CCO)CCO
active: [1]; [8] 86%
inactive: [1]; [7] 18% | [1]; at 50.0 µM 6.55% and -12.4% | [2]; [7] 3% | [2]; [8] 26% | [2]; at 50.0 µM 7.5% and 36.6% | [3]; [7] 5% | [3]; [8] 43% | [3]; at 50.0 µM -0.35% and 15.9% | [4]; [7] 1% | [4]; [8] 21% | [4]; at 50.0 µM -8.05% and 58.9% | [5]; [7] 1% | [5]; [8] 6% | [5]; at 50.0 µM -9.75% and 30.8% | [6]; [7] 10% | [6]; [8] 38% | [6]; at 50.0 µM -11.8% and 21.9%

[O]=[Sb]([OH])([OH])[c]1ccccc1
99.2% (active) and 28.1% (inactive): [3]; at 50.0 µM
99.3% (active) and 17.1% (inactive): [5]; at 50.0 µM
99.4% (active) and 23% (inactive): [4]; at 50.0 µM
99.5% (active) and -26.9% (inactive): [2]; at 50.0 µM
99.2% (active) and 6.5% (inactive): [6]; at 50.0 µM
active: [1]; [7] 95% | [1]; [8] 98% | [2]; [7] 91% | [2]; [8] 99% | [3]; [7] 94% | [3]; [8] 99% | [4]; [7] 94% | [4]; [8] 98% | [5]; [7] 93% | [5]; [8] 98% | [6]; [7] 94% | [6]; [8] 98%
99.5% (active) and -13.8% (inactive): [1]; at 50.0 µM

[Au+].c1c[n-]cn1.c1ccc([PH+](c2ccccc2)c2ccccc2)cc1
active: [1]; [7] 99% | [1]; [8] 98% | [1]; at 50.0 µM 97.9% | [2]; [7] 99% | [2]; [8] 98% | [2]; at 50.0 µM 98% | [3]; [7] 99% | [3]; [8] 98% | [3]; at 50.0 µM 96.2% | [4]; [7] 98% | [4]; [8] 97% | [4]; at 50.0 µM 93.6% | [5]; [7] 98% | [5]; [8] 98% | [5]; at 50.0 µM 97.2% | [6]; [7] 99% | [6]; [8] 98% | [6]; at 50.0 µM 97.7%

CC(=O)NC1C(S[As](C)C)OC(COC(C)=O)C(OC(C)=O)C1OC(C)=O (stereo not drawn)
inactive: [1]; [7] 59% | [2]; [7] 18% | [3]; [7] 21% | [3]; [8] 54% | [4]; [7] 12% | [5]; [7] 55% | [6]; [7] 44%
active: [1]; [8] 98% | [1]; at 50.0 µM 91% | [2]; [8] 95% | [2]; at 50.0 µM 92.4% | [3]; at 50.0 µM 88.5% | [4]; [8] 73% | [4]; at 50.0 µM 88.7% | [5]; [8] 98% | [5]; at 50.0 µM 86.1% | [6]; [8] 98% | [6]; at 50.0 µM 89.5%

CC(=O)[O-].[Zn].c1ccc(/C(=N\Nc2ccccn2)c2ccccn2)cc1
inactive: [1]; [7] 29% | [1]; [8] 66% | [1]; at 50.0 µM 41.9% | [2]; [7] 37% | [2]; [8] 61% | [2]; at 50.0 µM 9.8% | [3]; [7] 38% | [3]; at 50.0 µM 23.8% | [4]; [7] 26% | [4]; at 50.0 µM 13.8% | [5]; [7] 44% | [5]; at 50.0 µM 34.6% | [6]; [7] 36% | [6]; [8] 68% | [6]; at 50.0 µM 41.1%
active: [3]; [8] 83% | [4]; [8] 78% | [5]; [8] 86%

CC(=O)O.[Au].c1ccc([PH+](c2ccccc2)c2ccccc2)cc1
inactive: [3]; [8] 55%
active: [1]; [7] 99% | [1]; [8] 98% | [1]; at 50.0 µM 98.2% | [2]; [7] 98% | [2]; [8] 98% | [2]; at 50.0 µM 98.2% | [3]; [7] 99% | [3]; at 50.0 µM 98% | [4]; [7] 99% | [4]; [8] 96% | [4]; at 50.0 µM 98% | [5]; [7] 100% | [5]; [8] 98% | [5]; at 50.0 µM 98.2% | [6]; [7] 99% | [6]; [8] 97% | [6]; at 50.0 µM 97.6%
